# Several values for one entry are separate records, joined by “and”; a condition that tells them apart may be missing. Equal entries are not always repeated. Inconclusive results are not listed. Where a structure was tested more than once in an assay, its records may differ in their call. Activity calls are given as the source filed them. Unless noted, calls follow the shape of the dose curve; as a rule, active = well fitted curve in the direction sought with a large enough effect in the repeat runs; inconclusive = weak or mixed curves; inactive = no such curve, though single readings can be large; an effect the other way counts as inactive or inconclusive.
# How the values were obtained:
# [1] = qHTS assay to identify small molecule agonists of H2AX - cell viability counter screen (AID 1224847; calls by dose curve; also: nearly all actives have a fitted effect of over 30% in size; also: potency is read from the fitted curve at half-maximal effect; as to activity change, negative = cytotoxicity: top concentration of the series differs between compounds)
# How it was run: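 Viability of CHO-K1 (wild type) cells after 3 hr compound exposure was measured by CellTiter-Glo luminescence.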
# [2] = qHTS assay to identify small molecule antagonists of the estrogen related receptor (ERR) signaling pathway from Tox21 library (AID 1224848); also: nearly all actives have a fitted effect of over 50% in size; also: potency is read from the fitted curve at half-maximal effect
# How it was run: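 ERR reporter cell line (from NTP) seeded 2,000 cells/well, rested 6 h at 37 C/5% CO2, then pin-dosed with compounds in DMSO. After 18 h at 37 C, ONE-Glo added; luminescence read after 30 min at room temperature.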
# [3] = qHTS assay to identify small molecule agonists of the estrogen related receptor (ERR) signaling pathway from Tox21 library (AID 1224849; calls by dose curve; also: nearly all actives have a fitted effect of over 15% in size); conditions: ERR reporter cell line, ONE-Glo luciferase, 18 h; at 92.4 µM (top of the series) unless noted
# How it was run: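 ERR reporter cell line (NTP) seeded, rested 6 h at 37 C/5% CO2, then pinned with Tox21 compounds in DMSO. After 18 h at 37 C, ONE-Glo luciferase luminescence was read following 30 min at room temperature.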
# [4] = qHTS RealTime-Glo MT Cell Viability Assay in HepG2 cells - 24 hour (AID 1224867); also: nearly all actives have a fitted effect of over 50% in size; also: potency is read from the fitted curve at half-maximal effect
# How it was run: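 Cells + NanoLuc/prosubstrate dispensed (600 cells/well) → 5 h at 37 C/5% CO2 → compounds in DMSO transferred → 40 h incubation at 37 C, luminescence read at 0, 8, 16, 24, 32, 40 h.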
# [5] = qHTS RealTime-Glo MT Cell Viability Assay in HEK293 cells - 32 hour (AID 1224868); also: nearly all actives have a fitted effect of over 50% in size; also: potency is read from the fitted curve at half-maximal effect; as to activity change, negative = cytotoxic: top concentration of the series differs between compounds
# How it was run: (§1)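 Tox21 10K qHTS, HEK293, 600 cells/well, RealTime-Glo reagent co-dispensed with cells; 5 h preincubation, compound by pintool, 37 C, luminescence at 0–40 h.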
# [6] = A CellTox Green Cytotoxicity Assay to monitor cytotoxicity in HEK293 cells - 0 hour (AID 1224869); also: nearly all actives have a fitted effect of over 50% in size; also: potency is read from the fitted curve at half-maximal effect
# How it was run: (§2)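 HEK293 cells premixed with CellTox Green dye were seeded at 600 cells/well and left 5 h at 37 C/5% CO2 before pin transfer of 23 nL compound in DMSO. Fluorescence from dye bound to dead-cell DNA was read during 40 h treatment.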
# [7] = qHTS RealTime-Glo MT Cell Viability Assay in HepG2 cells - 40 hour (AID 1224870); also: nearly all actives have a fitted effect of over 50% in size; also: potency is read from the fitted curve at half-maximal effect
# How it was run: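 HepG2 cells (600/well) mixed with RealTime-Glo MT reagent, settled 5 h at 37 C/5% CO2 before compound addition. Nonlytic NanoLuc luminescence from viable-cell prosubstrate reduction read repeatedly during 40 h treatment at 37 C.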
# [8] = A CellTox Green Cytotoxicity Assay to monitor cytotoxicity in HEK293 cells - 40 hour (AID 1224871); also: nearly all actives have a fitted effect of over 45% in size; also: potency is read from the fitted curve at half-maximal effect
# How it was run: as §2
# [9] = qHTS RealTime-Glo MT Cell Viability Assay in HEK293 cells - 16 hour (AID 1224872); also: nearly all actives have a fitted effect of over 50% in size; also: potency is read from the fitted curve at half-maximal effect; as to activity change, negative = cytotoxicity: top concentration of the series differs between compounds
# How it was run: as §1
# % is scaled to controls: 0 for no effect and ±100 for the full control effect.
compound,measurement,setting,value
CCCOc1sc(C(=O)N2CCC(c3cc(CN)ccc3F)CC2)c(C)c1Br,Potency,[1],46.3 µM (active)
same,Potency,[2],49.9 µM (active)
same,"activity change, positive = activation",[3],-71.6% (inactive)
same,Potency,[4],22.5 µM (active)
same,Potency,[5],22.5 µM (active)
same,Potency,[6],inactive
same,Potency,[7],28.3 µM (active)
same,Potency,[8],31.8 µM (active)
same,Potency,[9],20 µM (active)
N[C@@H](CSSC[C@H](N)C(=O)O)C(=O)O,"activity change, negative = cytotoxicity",[1],-5.28% [at 0.582 µM] (inactive)
same,"activity, negative = inhibition",[2],-3.98% [at 0.349 µM] (inactive)
same,"activity change, positive = activation",[3],-3.33% [at 0.349 µM] (inactive)
same,"activity change, negative = cytotoxic",[5],5.6% [at 0.29 µM] (inactive)
same,cytotoxicity,[6],-2.52% [at 0.29 µM] (inactive)
same,"activity change, negative = cytotoxic",[7],-2.12% [at 0.29 µM] (inactive)
same,cytotoxicity increase,[8],3.14% [at 0.29 µM] (inactive)
same,"activity change, negative = cytotoxicity",[9],13.2% [at 0.29 µM] (inactive)
CCCCCCOc1ccc(O)cc1,Potency,[1],113 µM (active)
same,Potency,[2],inactive
same,"activity change, positive = activation",[3],0.107% (inactive)
same,Potency,[5],0.0692 µM (active)
same,Potency,[6],inactive
same,Potency,[7],inactive
same,Potency,[8],19.5 µM (active)
same,Potency,[9],0.0617 µM (active)
O=C1OC(OC(=O)c2cccnc2Nc2cccc(C(F)(F)F)c2)c2ccccc21 (configuration not stated),Potency,[1],inactive
same,Potency,[2],inactive
same,"activity change, positive = activation",[3],-0.557% [at 42.5 µM] (inactive)
same,Potency,[4],inactive
same,Potency,[5],inactive
same,Potency,[6],inactive
same,Potency,[7],inactive
same,Potency,[8],inactive
same,Potency,[9],inactive
CCCCCCCC/C=C\CCCCCCCC(=O)N(C)CC(=O)O,Potency,[1],101 µM (active)
same,"activity change, positive = activation",[3],-30% (inactive)
same,Potency,[4],inactive
same,Potency,[6],inactive
same,Potency,[7],inactive
same,Potency,[8],34.7 µM (active)
O=C1c2c(O)ccc([N+](=O)[O-])c2C(=O)c2c([N+](=O)[O-])ccc(O)c21,Potency,[1],50 µM (active)
same,Potency,[2],15.2 µM (active)
same,"activity change, positive = activation",[3],-80% (inactive)
same,Potency,[4],38.5 µM (active)
same,Potency,[5],24.3 µM (active)
same,Potency,[6],inactive
same,Potency,[8],inactive
same,Potency,[9],13.7 µM (active)
Cc1cc(Nc2ccc(O)cc2)ccc1N,Potency,[1],89.4 µM (active)
same,Potency,[2],19.2 µM (active)
same,"activity change, positive = activation",[3],-47.7% (inactive)
same,Potency,[4],48.8 µM (active)
same,Potency,[5],19.4 µM (active)
same,Potency,[6],inactive
same,Potency,[8],24.4 µM (active)
same,Potency,[9],24.4 µM (active)
CC(=O)Oc1ccc(C2(c3ccc(OC(C)=O)cc3)C(=O)Nc3ccccc32)cc1,Potency,[1],inactive
same,Potency,[2],inactive
same,"activity change, positive = activation",[3],-9.03% [at 42.5 µM] (inactive)
same,Potency,[4],inactive
same,Potency,[5],inactive
same,Potency,[6],inactive
same,Potency,[7],inactive
same,Potency,[8],inactive
same,Potency,[9],inactive
O=C1C=CC(=O)N1c1ccccc1,Potency,[1],45 µM (active)
same,Potency,[2],54.5 µM (active)
same,"activity change, positive = activation",[3],-78.1% (inactive)
same,Potency,[5],11 µM (active)
same,Potency,[6],inactive
same,Potency,[7],11 µM (active)
same,Potency,[8],11 µM (active)
same,Potency,[9],15.5 µM (active)
CCCCCCCCCCCCCC[n+]1ccccc1,Potency,[1],56.6 µM (active)
same,Potency,[2],1.37 µM (active)
same,"activity change, positive = activation",[3],-77.5% (inactive)
same,Potency,[4],19.5 µM (active)
same,Potency,[5],4.9 µM (active)
same,Potency,[6],inactive
same,Potency,[7],9.77 µM (active)
same,Potency,[8],38.9 µM (active)
same,Potency,[9],27.5 µM (active)
CNC(=S)NN,Potency,[1],inactive
same,Potency,[2],13.7 µM (active)
same,"activity change, positive = activation",[3],-71.8% (inactive)
same,Potency,[4],inactive
same,Potency,[6],inactive
same,Potency,[7],inactive
same,Potency,[9],inactive
CCCCCCCC/C=C\CCCCCCCC(=O)NCc1ccc(O)c(OC)c1,Potency,[1],inactive
same,"activity change, positive = activation",[3],-18.5% [at 42.5 µM] (inactive)
same,Potency,[4],inactive
same,Potency,[5],2.68 µM (active)
same,Potency,[6],inactive
same,Potency,[7],inactive
same,Potency,[8],inactive
same,Potency,[9],1.69 µM (active)
C1CC(COCC2CO2)CCC1COCC1CO1 (configuration not stated),Potency,[1],inactive
same,"activity change, positive = activation",[3],-24.4% (inactive)
same,Potency,[5],inactive
same,Potency,[6],inactive
same,Potency,[7],inactive
same,Potency,[8],inactive
same,Potency,[9],inactive
CC(C)c1ccc(O)c(C(C)C)c1,Potency,[1],89.8 µM (active)
same,Potency,[2],inactive
same,"activity change, positive = activation",[3],-4.92% (inactive)
same,Potency,[5],inactive
same,Potency,[6],inactive
same,Potency,[7],inactive
same,Potency,[8],21.9 µM (active)
same,Potency,[9],inactive
CN1CCN(C2Cc3ccccc3Sc3ccc(Cl)cc32)CC1 (configuration not stated),Potency,[1],inactive
same,Potency,[2],26.6 µM (active)
same,"activity change, positive = activation",[3],-28.3% [at 42.5 µM] (inactive)
same,Potency,[6],inactive
same,Potency,[8],21.3 µM (active)
CC(C)(c1cc(Br)c(O)c(Br)c1)c1cc(Br)c(O)c(Br)c1,Potency,[1],89.5 µM (active)
same,Potency,[2],54.3 µM (active) and inactive
same,"activity change, positive = activation",[3],-21.4% (inactive) and -40.7% (inactive) and -13.4% (inactive)
same,Potency,[5],inactive
same,Potency,[6],inactive
same,Potency,[7],inactive
same,Potency,[8],inactive
same,Potency,[9],inactive
S=P(N1CC1)(N1CC1)N1CC1,Potency,[1],inactive
same,"activity change, positive = activation",[3],-21.7% (inactive)
same,Potency,[4],inactive
same,Potency,[6],inactive
same,Potency,[7],inactive
same,Potency,[8],inactive
same,Potency,[9],inactive
CC(C)(C)CC(C)(C)c1ccccc1O,Potency,[1],90.3 µM (active)
same,"activity change, positive = activation",[3],1.59% (inactive)
same,Potency,[6],inactive
same,Potency,[7],inactive
same,Potency,[8],39.1 µM (active)
same,Potency,[9],39.1 µM (active)
CCN=c1cc2oc3cc(NCC)c(C)cc3c(-c3ccccc3C(=O)OCC)c-2cc1C,Potency,[1],7.1 µM (active) and 31.8 µM (active)
same,Potency,[2],108 nM (active) and 122 nM (active)
same,"activity change, positive = activation",[3],-79.8% (inactive) and -73.2% (inactive)
same,Potency,[4],43.5 µM (active) and 24.5 µM (active)
same,Potency,[5],1.09 µM (active) and 1.38 µM (active)
same,Potency,[6],6.89 µM (active) and 6.92 µM (active)
same,Potency,[7],43.5 µM (active) and 21.9 µM (active)
same,Potency,[8],7.73 µM (active) and 12.3 µM (active)
same,Potency,[9],8.68 µM (active) and 6.17 µM (active)

# Reference: PubChem BioAssay (Tox21)
